# Screening results from PubChem.
# HTT prom inh: HTT promoter inhibition; HEK293 HTT promoter firefly luciferase reporter, 24 h; Potency, µM (top dose mostly 57.5 µM), inactives show at the highest dose activity change, negative = inhibition, hits mostly inhibitors; 0.93% of 48,000 active; AID 1508623; further: potency means the concentration at half of the fitted maximal effect; nearly all actives have a fitted effect of over 50% in size
#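 Firefly luciferase signal from promoter-reporter HEK293 cells was scaled between vehicle (0%) and zero RLU (-100%). Compounds were tested at final concentrations of up to 57.5 uM over 24 h at 37 degrees C. PTC124 at 50 uM final served as control inhibitor.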
# FH mod: Identification of activators of human fumarate hydratase by quantitative high-throughput screening; Fumarate hydratase, mitochondrial (Homo sapiens), P07954; FH coupled MDH/diaphorase resazurin fluorescence, 15 min; Potency, µM (series often up to 79.9 µM), for the others: at the highest dose activity change, negative = inhibition, most hits filed as inhibitors; 0.22% of 54,000 active; further: potency means the concentration at half of the fitted maximal effect; on the % scale 0 is the no-effect control and ±100 the full control effect; the screen sought activators but most active calls are inhibition curves; nearly all actives have a fitted effect of over 45% in size
# DRV1 agonist: agonists of human resolvin D1 receptor DRV1 (GPR32); O75388; activation, % at 76.9 µM; CHO-K1 GPR32 beta-arrestin PathHunter luminescence, 90 min; zero percent set by DMSO-only wells; 2.5% of 48,000 active;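 active means activation of at least 60% and not above a set upper limit, about 1 call in 100 departs from these limits; inconclusive means activation of 40% to 60%, or above that upper limit; inactive means activation under 40%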; further: 0% is about no effect
#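 Agonism was scored as beta-arrestin recruitment to ProLink-fused GPR32 in stably transfected CHO-K1 cells, giving a chemiluminescent beta-Gal signal; compounds were incubated 90 min at 37 °C.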
# NTMT1 inhibitor: blocks human N-terminal methyltransferase 1 activity; Q9BV86; NTMT1 MTase-Glo SAH luminescence, purified enzyme; Potency, µM (titrated, usually from 114 µM), for inactives: at the top dose activity change, negative = inhibition, usual class: inhibitors; 2.5% of 59,000 active; AID 1645870;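 further: potency means the concentration at half of the fitted maximal effect; plate controls were DMSO vehicle for no effect and no enzyme for full effect; nearly all actives have a fitted effect of over 65% in size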
# HTT-AS promoter: activates huntingtin-antisense promoter activity; 0.24% of 48,000 active; Potency, µM (titrated, usually from 57.5 µM), inactives show at the top dose activity change, positive = activation, usual class: activators; HEK293 HTT-AS promoter firefly luciferase reporter, 24 h; response scale: percent change from vehicle, -100% = no light; AID 1508624; further: potency means the concentration at half of the fitted maximal effect; nearly all actives have a fitted effect of over 55% in size
#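 Quantitative HTS used concentration series of up to 57.5 uM final on HEK293 luciferase reporter cells, 24 h at 37 degrees C. Readout was Dual-Glo firefly luminescence.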
# Sfp PPTase inh: inhibits purified B. subtilis Sfp PPTase | shares compounds with NTMT1 inhibitor | purified Sfp PPTase enzyme activity, qHTS | Potency, µM (series often up to 114 µM), without a hit: top-dose activity change, negative = inhibition, usual class: inhibitors | 78% of 230 active | AID 540350
# Bsub HM489 growth: B. subtilis HM489 growth inhibition; shares compounds with NTMT1 inhibitor; B. subtilis HM489 (acpS-) growth, BacTiter-Glo, 5 h; Potency, µM (titrated, usually from 114 µM), for inactives: at the top dose activity change, negative = inhibition, usual class: inhibitors; 50% of 220 active; AID 540353
# Sfp PPTase gel: inhibits B. subtilis Sfp PPTase in gel assay; shares compounds with NTMT1 inhibitor; purified Sfp PPTase, gel-based product detection; Potency, µM (top dose mostly 250 µM), inactives show at the highest dose activity change, negative = inhibition, hits mostly inhibitors; 54% of 220 active; AID 540355
# Sfp gel: confirmation of Bacillus subtilis Sfp PPTase inhibitors | shares compounds with NTMT1 inhibitor | purified Sfp PPTase, gel-based product detection | Potency, µM (series often up to 250 µM), without a hit: top-dose activity change, negative = inhibition, actives largely listed as inhibitors | 90% of 45 active | AID 602362
# Sfp inh SAR2: Sfp phosphopantetheinyl transferase inhibition, SAR round 2 | shares compounds with NTMT1 inhibitor | Potency, µM (top dose mostly 57.1 µM), for inactives: at the highest dose activity change, negative = inhibition, usual class: inhibitors | purified Sfp enzyme, PPTase activity, qHTS | 87% of 230 active
# hGST ctr: hGST A1-1 enzyme inhibition, Sfp SAR counter-screen | shares compounds with NTMT1 inhibitor | Potency, µM (series often up to 114 µM), without a hit: at the highest dose activity change, negative = inhibition, most hits filed as inhibitors | 55 tested, under 10 active | hGST A1-1 enzyme activity counter-screen, qHTS
# HSD17B4 counter: inhibits human HSD17B4, off-target for HPGD inhibitors; Potency, µM (highest dose often 57.1 µM), without a hit: at the top dose activity change, negative = inhibition, actives largely listed as inhibitors; purified HSD17B4, estradiol/NAD+, NADH fluorescence; 10% of 230 active; shares compounds with NTMT1 inhibitor
# ALDH1A1 counter: ALDH1A1 (human) inhibition, HPGD counter-screen; shares compounds with NTMT1 inhibitor; recombinant ALDH1A1, NADH fluorescence, propionaldehyde/NAD+; 93% of 230 active; Potency, µM (series often up to 57.1 µM), for the others: at the highest dose activity change, negative = inhibition, actives largely listed as inhibitors; AID 743195
# Target sequence (P00352 whole entry, looked up): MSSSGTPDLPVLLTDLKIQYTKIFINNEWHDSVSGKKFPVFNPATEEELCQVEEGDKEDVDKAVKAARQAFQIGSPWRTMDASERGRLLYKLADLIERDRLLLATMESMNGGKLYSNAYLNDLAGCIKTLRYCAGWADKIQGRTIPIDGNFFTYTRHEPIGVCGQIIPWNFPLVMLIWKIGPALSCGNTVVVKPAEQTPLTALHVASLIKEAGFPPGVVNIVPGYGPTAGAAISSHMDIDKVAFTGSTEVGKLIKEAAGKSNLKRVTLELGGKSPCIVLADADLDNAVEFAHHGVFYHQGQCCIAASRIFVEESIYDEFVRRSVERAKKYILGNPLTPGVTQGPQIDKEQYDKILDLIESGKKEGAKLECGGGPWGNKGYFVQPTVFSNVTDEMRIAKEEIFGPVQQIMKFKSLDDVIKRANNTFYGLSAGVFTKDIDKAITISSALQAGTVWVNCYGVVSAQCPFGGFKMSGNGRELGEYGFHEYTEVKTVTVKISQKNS
# NNMT inh: human NNMT inhibition, NTMT1 counter-screen; Potency, µM (titrated, usually from 57.1 µM), inactives show at the top dose activity, negative = inhibition, most hits filed as inhibitors; shares compounds with NTMT1 inhibitor; NNMT MTase-Glo luminescence, SAH detection; AID 1645878; 10% of 120 active
# Target sequence (P40261 whole entry, looked up): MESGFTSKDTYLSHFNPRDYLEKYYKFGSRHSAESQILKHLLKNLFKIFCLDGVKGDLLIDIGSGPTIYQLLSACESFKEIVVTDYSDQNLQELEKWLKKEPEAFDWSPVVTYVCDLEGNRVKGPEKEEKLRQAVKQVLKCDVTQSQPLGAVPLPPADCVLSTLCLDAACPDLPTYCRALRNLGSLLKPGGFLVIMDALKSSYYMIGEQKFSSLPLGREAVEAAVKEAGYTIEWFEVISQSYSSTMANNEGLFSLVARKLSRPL
# Numbers without * were called inactive; ? = inconclusive; · = not tested or not shown; ! = not confirmed by another sample; [ ] = remark or other dose. Only some compounds are listed: those with a hit (about 4.7% of all), similar ones and a draw of the others. Unless noted, the call rests on the fitted dose curve; in most records, active means well fitted curve in the direction sought with a large enough effect; inconclusive means small, poorly fitted or top-dose-only effect, or another doubt; inactive means no such curve, though single readings can be large; an effect the other way counts as inactive or inconclusive.
SMILES,HTT prom inh,FH mod,DRV1 agonist,NTMT1 inhibitor,HTT-AS promoter,Sfp PPTase inh,Bsub HM489 growth,Sfp PPTase gel,Sfp inh SAR2,HSD17B4 counter,ALDH1A1 counter,others
Cc1ccnc(N=C(N)N2CCN(c3cccc(C(F)(F)F)c3)CC2)c1,·,·,·,·,·,?,?,1%,36µM*,·,·,Sfp gel=1%;hGST ctr=?
Nc1ccc(C(=O)Nc2cccc(-c3nc(N4CCOCC4)c4oc5ncccc5c4n3)c2)cn1,?,-10%,·,11%,-28%,·,·,·,·,·,·,NNMT inh=-18%
Clc1ncoc1-c1c[nH]c2ccccc12,·,-4%,·,-13%[57.5 µM],·,·,·,·,·,·,·,
CC(=O)Nc1ccc(NS(=O)(=O)c2c(C)nc3sccn3c2=O)cc1,-4%,-5%,-4,-3%,-6%,·,·,·,·,·,·,
Fc1ccccc1CNCc1ccc(-c2ccnc3[nH]ccc23)cc1,·,-6%,·,?,·,·,·,·,·,·,·,NNMT inh=?
CCN1CCC(n2cc(CNc3cc(Cl)c4ncc(C#N)c(Nc5ccc(F)c(Cl)c5)c4c3)nn2)CC1,7%,-9%,·,2.5µM*,-2%,·,·,·,·,·,·,NNMT inh=?
Cc1cc(C)nc(NC(=S)N2CCN(c3cc(C(F)(F)F)cc(C(F)(F)F)c3)CC2)c1,·,·,·,·,·,3.3µM*,17%,?,0.51µM*,-2%,22µM*,
N#Cc1ccc(Nc2nc(-c3ccc(O)cc3O)cs2)cc1C(F)(F)F,·,?,·,?,·,·,·,·,·,·,·,NNMT inh=-28%
Cc1cc(C)nc(NC(=S)N2CCN(c3ncccc3C#N)CC2)c1,·,·,·,?,·,0.58µM*,?,?,1.2µM*,-29%,22µM*,hGST ctr=?
Cc1cc(C)nc(NC(=S)N2CCN(c3ccc(NS(C)(=O)=O)nn3)CC2)c1,·,·,·,-26%[57.5 µM],·,?,0%,?,4.6µM*,-21%,24µM*,
COc1ccccc1NC(=O)Nc1ccc2ccccc2c1,·,?,·,-9%[57.5 µM],·,·,·,·,·,·,·,NNMT inh=-14%
COC(=O)C(Cc1ccc(OCCn2c(=O)sc3cc(C(=O)c4ccccc4)ccc32)cc1)C(=O)OC,·,-5%,·,4%[57.5 µM],·,·,·,·,·,·,·,
Cc1cc2c(c(=O)[nH]1)OC(C(O)CC(C)C)O2 (centres undefined),·,-1%,·,-16%,·,·,·,·,·,·,·,NNMT inh=2%
COc1ccc2cc3c(NC(=O)c4ccco4)nn(C)c3nc2c1,·,-8%,·,-11%[57.5 µM],·,·,·,·,·,·,·,NNMT inh=-12%
CCCNc1ccc2ncc(-c3ccc4[nH]ncc4c3)n2n1,·,-9%,·,28µM*,·,·,·,·,·,·,·,NNMT inh=14µM*
CCOC(=O)c1cccc(NC(=O)NC(C)c2c(-n3cccc3)sc3c2CCN(C)C3)c1 (centres undefined),-33%,-9%,-22,-5%,-24%,·,·,·,·,·,·,
FC(F)(F)c1cccc(N2CCN(C(=S)Nc3ccccn3)CC2)c1,·,·,·,·,·,2.4µM*,37µM*,25µM*,0.91µM*,-27%,7.6µM*,
Cc1nc(-c2ccc(S(=O)(=O)Nc3ccc(C)c(N(C)C)c3)cc2)co1,?,-3%,44,-7%,-47%,·,·,·,·,·,·,
COc1ccc(C2Nc3ccccc3C(=O)N2Cc2ccc(-c3ccccc3)cc2)cc1COc1ccc(NC(C)=O)cc1 (centres undefined),·,·,·,34%,·,·,·,·,·,·,·,
Cc1cc(C)nc(NC(=S)N2CCN(c3ccccn3)CC2)c1,·,·,·,?,·,3.7µM*!,?,32µM*!,16µM*,-21%,27µM*,
COc1ccc(OCc2ccc(-c3nc(C#N)c(NCc4ccccc4)o3)o2)cc1,24%,-24%,-27,-2%,6%,·,·,·,·,·,·,
Cc1cc(C)nc(NC(=S)N2CCN(c3cnc4nccn4c3)CC2)c1,·,·,·,?,·,19µM*,?,-54%,18µM*,?,-154%,
CCOC(=O)c1ccc(NC(=O)CSc2nc3cc4ccccc4cc3[nH]2)cc1,-13%[11.5 µM],-14%,?,?,-5%,·,·,·,·,·,·,
CC(=O)c1ccc(NC(=O)C2Cc3ccccc3N2C(=O)c2ccccc2)cc1 (centres undefined),-13%,-5%,-9,-67%,4%,·,·,·,·,·,·,
CC(C)c1cc2c(c(O)c1O)[C@@]13CCCC(C)(C)C1[C@@H](O)[C@@H]2OC3=O (some centres undefined),·,-9%[53.3 µM],·,?,·,·,·,·,·,·,·,NNMT inh=-10%[38.3 µM]
Cc1ccnc(NC(=S)N2CCN(c3cccc(C(F)(F)F)c3)C2)c1,·,·,·,-11%[57.5 µM],·,3%,-28%,?,0.81µM*,-8%,22µM*,
CCCNC(=O)CCc1nnc2ccc(N3CCN(c4cccc(OC)c4)CC3)nn12,7%,8%,-5,-6%,-8%,·,·,·,·,·,·,
C[N+]1(CC2COC(c3ccccc3)(c3ccccc3)O2)CCCCC1 (centres undefined),-3%[25.2 µM],0%[20.6 µM],-16,?,-10%[25.1 µM],·,·,·,·,·,·,NNMT inh=-18%[28.6 µM]
